Source: PubChem BioAssay (NCI)
About 83,000 compounds went through this panel and 20% of them were active in at least one assay; those are over-represented in the sample as a whole.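 Step 1: grow cells in 96-well plates. Step 2: add test compound at a single concentration. Step 3: incubate 48 h. Step 4: record percent growth.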 A number with no mark means an inactive call. Activity calls are given as the source filed them. The calls were made as follows: active = growth percent below 10; inactive = the rest.

System: EKVX NSCLC
Test: NCI-60 one-dose screen, 48 h (100 = growth as untreated, 0 = no growth, -100 = all killed)
Conditions: 10 µM unless noted

| SMILES | growth |
| --- | --- |
| N#CC1C(C#N)C2CCC1C1C2N1c1ccccc1 (stereo not given) | 97.5% |
| CC(C)(NC(=O)O[C@@H]1CN2CCC1CC2)c1csc(-c2ccc(F)cc2)n1 | 89.5% |
| CCC(C)(C)[C@H](NC(=O)[C@H]1CCCCN1C)C(=O)N(C)[C@H](C[C@@H](OC(C)=O)c1nc(C(=O)N[C@@H](Cc2ccccc2)C[C@H](C)C(=O)O)cs1)C(C)C | 52.6% |
| C[C@]12CCc3sc(-c4ccccc4O)nc3C1=CC[C@@H]1[C@@H]2CC[C@]2(C)C(=O)CC[C@@H]12 | 99.7% |
| CCOC(=O)N1CC1 | 84% |
| N#CC1(C#N)C(c2ccc(N(CCCl)CCCl)cc2)OC23CCCCC2C1(C#N)C(=N)O3 (stereo not given) | 108% |
| C=CCCCN=C=S | 92.7% |
| Cc1cccc(N2CCN(C(C)C#N)CC2)c1 (stereo not given) | 100% |
| O=C(Nc1ccc([N+](=O)[O-])cc1)C(Cl)(Cl)Cl | 89.4% |
| COP(=S)(N1CC1)N1CC1 | 106% |
| O=C(N/N=C\c1ccc(N(CCCl)CCCl)cc1)c1cccc([N+](=O)[O-])c1 | 88.6% |
| CC(=O)OC[C@]1(C)C=C2C(=O)[C@](C)(O)C3(CC3)C(C)=C2[C@H]1O | -13.7% (active) |
| CS(=O)(=O)CCN1CC2CCCC(C2)C1 | 102% |
| CCOC(=O)[C@@H](C)C[C@H](Cc1ccccc1)NC(=O)c1csc([C@@H](C[C@H](C(C)C)N(C)C(=O)[C@@H](NC(=O)[C@H]2C[C@H](O)CCN2C)C(C)C)OC(C)=O)n1 | 47.6% |
| CNCc1cccnc1 | 114% |
| Cn1cc(C=O)c2nccnc21 | 96.9% |
| Cc1cc(N(CCCl)CCCl)ccc1C=Nc1ccccc1-c1ccccc1 | 101% |
| CNC(=O)Oc1ccc2c(c1)OCO2 | 97.9% |
| COc1ccc(N(CC(=O)NCCC[Te]c2ccccc2)C(=O)CCSC2=C(C)C(=O)c3ccccc3C2=O)cc1 | -2.22% (active) |
| Cn1cccc1C1CC(=O)N(CCC[Se]C#N)C1=O (stereo not given) | -65.3% (active) |
| CC1(C)[C@H](O)[C@H](F)C[C@@]2(C)Oc3ccc(C(=O)Nc4ccc5c(c4)NC(=O)C54CCN(CCCCC#N)CC4)cc3C[C@H]12 | 82.1% |
| CCOC(=O)[C@@H](C)C[C@H](Cc1ccccc1)NC(=O)c1nc([C@@H](C[C@H](C(C)C)N(C)C(=O)[C@@H](NC(=O)[C@H]2CCCCN2C)C(C)C)OC(C)=O)sc1CCOCc1ccccc1 | 10.8% |
| C[C@]12CCc3sc(-c4cccc(F)c4)nc3C1=CC[C@@H]1[C@@H]2CC[C@]2(C)C(=O)CC[C@@H]12 | 68.3% |
| COC(=O)[C@H](C[C@H](Cc1ccccc1)NC(=O)c1csc([C@@H](C[C@H](C(C)C)N(C)C(=O)[C@@H](NC(=O)[C@H]2CCCCN2C)C(C)C)OC(C)=O)n1)NC(=O)OCc1ccccc1 | 54.7% [8.5 µM] |
| C[C@]12CC[C@H]3[C@@H](C[C@@H]4SC(Nc5ccccc5)=N[C@@]45CC(O)CC[C@]35C)[C@@H]1CCC2O (stereo not given in full) | 73.2% |
